Reference: the supplement of paper PMC6555819

What was measured:
Assay in all cases: PBM binding z-score (relative to random genomic background probes); higher = stronger binding; sequences stand for … in GC…GCGATTGACAGCGTAGAATGAAGG
[1] = system: PPARg:RXRa DBDmut IVT, anti-RXR (DBD mutation: RXRa K156A/R161A, NR concentration 270 nM, RXRa partner concentration 90 nM)
In short: (§1)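 Custom Agilent 4×180K protein-binding microarrays carried double-stranded probes, each with a 34-nt variable region. These regions held direct-repeat seeds, single-nucleotide variants, half-site ablations and random human genomic background sequences. Ligand-free nuclear receptor dimers were incubated on the arrays for 1 h, antibodies against each partner (one per run) detected binding, and scanned fluorescence was regression-normalized. Binding z-scores take the random background probes as reference.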

[2] = system: PPARg:RXRa IVT, anti-PPARg (NR concentration 270 nM, RXRa partner concentration 90 nM)
In short: as §1

[3] = system: PPARg DBDmut:RXRa IVT, anti-PPARg (DBD mutation: PPARg1 K132A/R137A, NR concentration 270 nM, RXRa partner concentration 90 nM)
In short: as §1

[4] = system: PPARg DBDmut IVT, anti-PPARg (DBD mutation: PPARg1 K132A/R137A, NR concentration 270 nM)
In short: as §1

[5] = system: PPARg homodimer (NR concentration 180 nM)
In short: as §1

[6] = system: PXR:RXRa (NR concentration 270 nM, RXRa partner concentration 90 nM)
In short: as §1

[7] = system: PXR homodimer (NR concentration 270 nM)
In short: as §1

[8] = system: RARa:RXR (NR concentration 270 nM, RXRa partner concentration 90 nM)
In short: as §1

[9] = system: RARa homodimer (NR concentration 270 nM)
In short: as §1

[10] = system: RARb:RXRa (NR concentration 270 nM, RXRa partner concentration 90 nM)
In short: as §1

Sequence	PBM binding z-score [1]	PBM binding z-score [2]	PBM binding z-score [3]	PBM binding z-score [4]	PBM binding z-score [5]	PBM binding z-score [6]	PBM binding z-score [7]	PBM binding z-score [8]	PBM binding z-score [9]	PBM binding z-score [10]
CAAACTAGGTCACCGGAAGGTCGAAGTCCGCATG	8.58	9.05	2.73	2.92	3.05	3.91	0.000336	4.49	1.1	4.8
TGAATGAGGTTATAAGAACAGGGAACGTTGCAAA	0.968	1.75	0.842	0.453	0.709	0.563	-0.0582	1.32	-0.0801	1.11
AGAATGAGGTAATTAAGATCAGGGAATTGCGGTC	2.2	1.37	0.265	-0.0371	-0.649	-0.0568	0.153	0.224	-0.15	0.0669
CCGACTGGGGCATAAGGTTACCATTAGCCAGCCC	3.03	3.04	-1.02	-1.9	0.694	0.105	-0.286	1.35	-0.407	1.61
TCTAGGAGGACACGAAAGGTCAGAGCTCGACATC	2.31	2.52	0.115	-0.502	2.04	4.08	0.408	4.32	1.42	4.35
CGATCTAGGTCAAGGACAGTGAATCTCCGCACGC	7.91	8.16	4.56	2.13	2.28	0.815	0.057	2.01	0.269	3.87
CGTCAAAGTTCATCTAAGGTAACGTAAAGCACGC	0.47	1.89	0.673	1.11	3.01	5.51	5.77	3.97	1.85	4.78
ATTAGCAGGCCAAGGGTCACTCAAGATTAGTCCG	0.795	3.76	0.0508	0.161	1.61	3.2	-0.179	4.06	0.0408	3.62
CGTCAAAGTTCAACTAAGGTAACGTAGAGCACGC	0.564	2.32	0.885	0.785	3.17	5.54	3.81	4.57	1.67	5.24
GCATAGAGGTAATACAAGGTGAAAGTCCGATTGT	1.06	1.35	0.658	0.616	0.00249	1.03	-0.217	1.18	0.413	0.751
ATCTCTAGGTAAAATTCAGTGAAAGATCGATAGA	1.48	1.53	0.966	1.25	1.04	-0.0781	0.481	-0.157	1.26	0.336
